Common to all, as to test: PBM binding z-score (relative to random genomic background probes); higher = stronger binding; sequences stand for … in GC…GCGATTGACAGCGTAGAATGAAGG
The subject of assay [1] is FXR:RXRa (NR concentration 270 nM, RXRa partner concentration 90 nM). The procedure, abridged:
(§1)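 Binding z-scores take random background probes as their reference. They come from custom Agilent 4×180K protein-binding microarrays incubated 1 h with ligand-free nuclear receptor dimers, with antibodies against each partner (one per run) detecting binding. Scanned fluorescence was regression-normalized.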

Assay [2] has as its system LXRa:RXRa (NR concentration 270 nM, RXRa partner concentration 90 nM). The essentials: as §1
Assay [3] has as its system LXRa homodimer (NR concentration 270 nM). The procedure, abridged:
as §1

Assay [4] relates to LXRb:RXRa (NR concentration 270 nM, RXRa partner concentration 90 nM). The procedure, abridged: as §1
Assay [5] deals with LXRb homodimer (NR concentration 270 nM). The essentials:
as §1

Assay [6] concerns PPARa:RXRa (NR concentration 270 nM, RXRa partner concentration 90 nM). The essentials:
as §1

The subject of assay [7] is PPARg:RXRa (NR concentration 180 nM, RXRa partner concentration 90 nM). The essentials:
as §1

Assay [8] relates to PPARg:RXRa 270nM:90nM, anti-RXR (NR concentration 270 nM, RXRa partner concentration 90 nM). The procedure, abridged:
as §1

The subject of assay [9] is PPARg:RXRa 30nM:10nM, anti-RXR (NR concentration 30 nM, RXRa partner concentration 10 nM). The essentials: as §1
The test system of assay [10] is PPARg:RXRa 90nM:30nM, anti-RXR (NR concentration 90 nM, RXRa partner concentration 30 nM). The essentials: as §1
Assay [11] relates to PPARg:RXRa DBDmut IVT, anti-RXR (DBD mutation: RXRa K156A/R161A, NR concentration 270 nM, RXRa partner concentration 90 nM). The essentials: as §1
Assay [12] deals with PPARg:RXRa IVT, anti-PPARg (NR concentration 270 nM, RXRa partner concentration 90 nM). The procedure, abridged:
as §1

Assay [13] deals with PPARg DBDmut:RXRa IVT, anti-PPARg (DBD mutation: PPARg1 K132A/R137A, NR concentration 270 nM, RXRa partner concentration 90 nM). The procedure, abridged:
as §1

The subject of assay [14] is PPARg DBDmut IVT, anti-PPARg (DBD mutation: PPARg1 K132A/R137A, NR concentration 270 nM). The essentials: as §1
Assay [15] relates to PPARg homodimer (NR concentration 180 nM). The essentials: as §1
The subject of assay [16] is PXR:RXRa (NR concentration 270 nM, RXRa partner concentration 90 nM). The procedure, abridged: as §1
For assay [17], the system named is PXR homodimer (NR concentration 270 nM). The procedure, abridged:
as §1

For assay [18], the system named is RARa:RXR (NR concentration 270 nM, RXRa partner concentration 90 nM). The essentials: as §1
Assay [19] relates to RARa homodimer (NR concentration 270 nM). The essentials:
as §1

For assay [20], the system named is RARb:RXRa (NR concentration 270 nM, RXRa partner concentration 90 nM). The essentials: as §1

As to AGTCAAAGTTCATTAGGTAACGTAAGATTCAGCT, the PBM binding z-score in assay [1] stood at 5.94; in assay [2], 6.16; in [3] it was 5.2; in [4], 3.29; in assay [5], 1.67; in assay [6] it was 4.63. Besides, the PBM binding z-score in assay [7] is 6.37; in [8], 6.16; in [9], 3.38; in assay [10], 5.54; in assay [11], 1.93; in [12], 4.02. Also, the PBM binding z-score in assay [13] came out at 1.72; in assay [14] it was 1.88; in assay [15], 3.26; in assay [16], 4.83; in assay [17], 6.94; in assay [18], 3.77. Further, the values for the PBM binding z-score in assay [19] and in assay [20] were 1.92 and 4.7, respectively.

ATATGTAGGTTATCGGGTCATCCAGTTTGCGCAT: the PBM binding z-score worked out at 3.4 in assay [1]; 3.29 in assay [2]; 1.73 in assay [3]; 3.26 in [4]; 1.22 in assay [5]; 5.15 in [6]. Besides, the PBM binding z-score in assay [7] worked out at 7.35; in assay [8], 6.27; in [9], 3.9; in assay [10] it was 5.79; in [11], 7.5; in [12], 7.73. Further, the PBM binding z-score came out at 3.61 in assay [13]; 3.11 in [14]; 3.09 in assay [15]; 3.98 in assay [16]; 5.45 in assay [17]; 4.35 in assay [18]. Also, the PBM binding z-score turned out to be 1.79 in [19] and 2.96 in assay [20].

For the sequence TCGAGTAGGTTAGGGGGATTCAGAATGGCGTCGA, the PBM binding z-score in assay [1] turned out to be 0.594; in assay [2] it was 0.704; in assay [3] it was 0.047; in assay [4] it was 2.05; in assay [5], 5.63; in assay [6] it was 1.63. The PBM binding z-score stood at 1.42 in assay [7]; 3.21 in [8]; 2.01 in assay [9]; 2.69 in assay [10]; 2.93 in assay [11]; 3.21 in assay [12]. Also, the PBM binding z-score in assay [13] turned out to be 2.69; in assay [14], 5.71; in assay [15] it was 1.41; in [16], 1.2; in assay [17] it was 0.466; in assay [18] it was 0.482. Besides, the PBM binding z-score in assay [19] stood at 0.665; in assay [20], 1.19.

Turning to GCTAGCAGGCCATTTGGGTCAGTCAATGACGGGC, the PBM binding z-score was -0.0631 in assay [1]; -0.302 in assay [2]; -0.489 in assay [3]; -0.399 in assay [4]; -1.6 in assay [5]; 0.666 in assay [6]. Besides, the PBM binding z-score is 0.221 in assay [7]; -0.137 in [8]; -0.663 in assay [9]; -0.371 in assay [10]; 1.4 in [11]; 1.05 in [12]. The PBM binding z-score in [13] is -0.511; in assay [14], -1.16; in [15], -0.0651; in [16] it was -0.047; in assay [17], 0.065; in assay [18], 0.213. The PBM binding z-score in assay [19] is -1.59; in assay [20], 1.12.

With CCTTACGGGTGAAGGTTATAGCACGGGTGGTACG, the PBM binding z-score is 0.149 in assay [1]; 0.504 in assay [2]; -0.127 in [3]; 0.0957 in assay [4]; -0.349 in [5]; 1.61 in [6]. Besides, the PBM binding z-score is 1.09 in assay [7]; 1.51 in assay [8]; -0.0216 in assay [9]; 0.958 in assay [10]; 0.6 in assay [11]; 1.31 in assay [12]. The PBM binding z-score in assay [13] is -0.607; in assay [14] it was -1.16; in assay [15], 0.456; in assay [16], 0.216; in assay [17], -0.0716; in assay [18] it was 0.732. Moreover, the values for the PBM binding z-score in [19] and in [20] were 0.409 and 1.31, respectively.

Turning to CAAACTACGTCAAGGTCAAAGTCGGTTTGTGCCA, the PBM binding z-score in assay [1] came out at 4.66; in assay [2], 4.23; in assay [3], 2.86; in assay [4] it was 3.54; in [5], 1.01; in assay [6], 4.35. In addition, the PBM binding z-score in assay [7] came to 1.43; in [8] it was 2.55; in assay [9], 0.626; in [10] it was 1.7; in [11], 0.822; in assay [12] it was 1.93. Moreover, the PBM binding z-score in [13] was 0.681; in assay [14], 0.932; in assay [15], 2.33; in assay [16], 4.63; in [17], 2.94; in assay [18], 4.28. In addition, the figures for the PBM binding z-score in assay [19] and in assay [20] were 0.409 and 4.04, respectively.

As for CGTCCAAGGTCAAGGTCAGGGAAAGAGACTCGAA, the PBM binding z-score in assay [1] came out at 7.19; in assay [2], 5.97; in [3], 1.22; in assay [4], 4.87; in assay [5] it was 0.963; in assay [6], 6.11. The PBM binding z-score in assay [7] came out at 6.41; in assay [8] it was 7.28; in assay [9], 3.93; in assay [10], 5.91; in assay [11], 4.11; in assay [12] it was 5.09. The PBM binding z-score in assay [13] is 0.821; in [14] it was -0.224; in assay [15] it was 4.18; in assay [16], 5.28; in assay [17], 1.82; in assay [18], 5.45. In addition, the PBM binding z-score in assay [19] came out at 2.88; in assay [20], 5.72.
